Inconclusive results are not listed. Active and inactive are the calls of the source. How the source made its calls, unless noted: active means hit-call score of the fitted dose curve at least 0.9, where 1 is the maximum; inactive means score below 0.9.
Legend:
[1] = molecular target: Ratio of Nucleoli Translocation and Cytoplasm, AR (gene 367) (UniProt P10275); assay: UPITT_HCI_U2OS_AR_TIF2_Nucleoli_Cytoplasm_Ratio_Antagonist: University of Pittsburgh U2OS Androgen Receptor-Transcriptional Intermediary Factor 2 (AR-TIF2) Antagonism High Content Imaging Assay for Ratio of Nucleoli Translocation and Cytoplasm (AID 2283999; active means hit-call score of the fitted dose curve at least 0.9, where 1 is the maximum;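 further: antagonists lower the DHT-driven ratio of nucleolar to cytoplasmic red signal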)
Ratio of Nucleoli Translocation and Cytoplasm, AR (gene 367), sequence (P10275 whole entry, looked up): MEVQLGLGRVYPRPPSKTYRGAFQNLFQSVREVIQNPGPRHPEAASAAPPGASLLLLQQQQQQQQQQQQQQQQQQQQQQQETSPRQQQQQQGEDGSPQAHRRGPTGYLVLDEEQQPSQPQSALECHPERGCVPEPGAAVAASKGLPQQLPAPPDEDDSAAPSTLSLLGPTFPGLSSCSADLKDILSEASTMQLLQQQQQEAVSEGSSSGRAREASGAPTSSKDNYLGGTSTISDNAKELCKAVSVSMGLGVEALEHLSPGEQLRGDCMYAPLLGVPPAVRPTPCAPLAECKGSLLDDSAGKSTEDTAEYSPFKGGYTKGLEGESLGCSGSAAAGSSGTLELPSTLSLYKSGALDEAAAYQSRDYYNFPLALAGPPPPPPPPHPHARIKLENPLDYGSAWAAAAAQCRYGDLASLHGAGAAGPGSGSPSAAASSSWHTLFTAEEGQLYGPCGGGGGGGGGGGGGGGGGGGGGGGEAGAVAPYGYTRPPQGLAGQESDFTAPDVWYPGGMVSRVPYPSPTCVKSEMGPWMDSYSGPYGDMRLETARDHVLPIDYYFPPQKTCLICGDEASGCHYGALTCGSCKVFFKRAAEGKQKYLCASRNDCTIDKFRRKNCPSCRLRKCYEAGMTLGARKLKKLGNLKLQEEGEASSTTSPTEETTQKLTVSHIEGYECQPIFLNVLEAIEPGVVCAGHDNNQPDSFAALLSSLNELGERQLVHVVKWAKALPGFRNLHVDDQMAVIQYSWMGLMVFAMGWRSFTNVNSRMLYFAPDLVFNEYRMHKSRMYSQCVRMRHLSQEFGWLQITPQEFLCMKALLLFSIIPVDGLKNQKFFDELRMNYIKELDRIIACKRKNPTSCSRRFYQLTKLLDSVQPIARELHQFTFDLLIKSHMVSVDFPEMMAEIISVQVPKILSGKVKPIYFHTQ
Outline: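 Read-out is the ratio of nucleolar to cytoplasmic AR-RFP fluorescence, imaged by high-content microscopy in U2OS cells coexpressing TIF2-GFP. Single-point 20 uM screen, triplicate confirmation, then 0.195–50 uM dose response; activity referenced to DHT baseline.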

[2] = molecular target: Ratio of Nucleoli Translocation and Cytoplasm, AR (gene 367) (UniProt P10275); assay: UPITT_HCI_U2OS_AR_TIF2_Nucleoli_Cytoplasm_Ratio_Agonist: University of Pittsburgh U2OS Androgen Receptor-Transcriptional Intermediary Factor 2 (AR-TIF2) Agonism High Content Imaging Assay for Ratio of Nucleoli Translocation and Cytoplasm (AID 2284000; active means hit-call score of the fitted dose curve at least 0.9, where 1 is the maximum;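 further: hits raise the red nucleolar to cytoplasm ratio above vehicle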)
Outline: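 Compounds tested at 20 uM final in primary screen (0.2% DMSO) and 0.195-50 uM final in dose-response (0.5% DMSO). Imaging of human U2OS cells bearing RFP-AR and GFP-TIF2; endpoint is nucleoli/cytoplasm red signal ratio, positive direction relative to DMSO.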

[3] = CCTE_Shafer_MEA_acute_spike_number: CCTE's Neural Acute Assay for Total Number of Spikes, Shafer Lab (AID 2284008)
Outline: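 Total spike count from 40 min recordings before and during compound exposure (0.03-40 uM), given as per-well percent change. Cortical cultures from rat, DIV 13 or 15, 37 C; adaptive detection threshold 8x rms noise.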

[4] = CCTE_Shafer_MEA_acute_firing_rate_mean: CCTE's Neural Acute Assay for Mean Firing Rate, Shafer Lab (AID 2284009);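 further: analyzed for loss of signal so actives lower firing rate relative to DMSO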
Outline: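 Primary rat cortical neurons on 16-electrode MEA wells were exposed on DIV 13 or 15 to compound (0.03-40 uM). Spike counts per recording time, averaged over electrodes, were compared between 40-min baseline and 40-min post-exposure recordings as percent change.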

[5] = CCTE_Harrill_HTTr_Viability_MCF7: CCTE's 6-hour Cell Viability Assessment for the High-Throughput Transcriptomics (HTTr) Platform, in MCF-7 cells cultured in DMEM + 10% fetal bovine serum, Harrill Lab (AID 2284010)
Outline: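 PI exclusion, high-content imaging; 8-pt dilution series, 6 h exposure; bidirectional fit vs DMSO (neg. ctrl/baseline); gain of signal = loss of membrane integrity.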

[6] = CCTE_Harrill_HTTr_Apoptosis_MCF7: CCTE's 6-hour Apoptosis Assessment for the High-Throughput Transcriptomics (HTTr) Platform, in MCF-7 cells cultured in DMEM + 10% fetal bovine serum, Harrill Lab (AID 2284011)
Outline: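 High-content imaging of CellEvent Caspase 3/7 Green signal follows a six-hour exposure, with eight concentrations per chemical. MCF-7 cells grown in DMEM plus 10% fetal bovine serum; activity fitted in both directions against DMSO.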

[7] = CCTE_Simmons_MITO_basal_resp_rate: CCTE's HepG2 Seahorse XF Respirometric Screening Assay at Basal Respiratory State, Simmons Lab (AID 2284001); conditions: actives raise or lower the signal
Outline: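 Basal-phase OCR in HepG2 cells, read at 6-min intervals across a 72-min run, with test compound injected at 125 nM–100 uM final (7 points). Fitted both directions against DMSO; three biological replicates per concentration.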

[8] = CCTE_Simmons_MITO_max_resp_rate: CCTE's HepG2 Seahorse XF Respirometric Screening Assay at Maximal Respiratory State [uncoupled], Simmons Lab (AID 2284002); conditions: actives raise or lower the signal
Outline: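 Maximal (FCCP-uncoupled) respiration rate in HepG2, from Seahorse kinetic OCR over 72 min at 6 min cycles. Compounds at 125 nM–100 uM final, 7 points, three biological replicates; both directions fit relative to DMSO.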

[9] = CCTE_Simmons_MITO_inhib_resp_rate: CCTE's HepG2 Seahorse XF Respirometric Screening Assay at Inhibited Respiratory State [full ETC block], Simmons Lab (AID 2284006); conditions: actives raise or lower the signal
Outline: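 OCR read-out in the inhibited phase following rotenone/antimycin A, after compound and FCCP injections, in HepG2 cells. Seven concentrations (125 nM to 100 uM final), three biological replicates, 6-min cycles over 72 min; DMSO baseline.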

[10] = CCTE_Simmons_MITO_viability: CellTiter-Glo Viability Assessment for CCTE's HepG2 Seahorse XF Respirometric Screening Assay [post-hoc], Simmons Lab (AID 2284007; active means hit-call score of the fitted dose curve at least 0.9, where 1 is the maximum;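 further: cells exposed to chemical for 90 min before the ATP read; actives lower ATP signal relative to DMSO baseline meaning reduced viability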)
Outline: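 Luciferase-coupled ATP luminescence, single endpoint. HepG2, post-respirometry. Compound 125 nM–100 uM final, 7 conc., 90 min. n=3 biological, technical singles. DMSO vehicle/baseline; dichlone 10 nM–100 uM, 8 conc., as positive control.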

Measured: AC50

COc1cc2c(c(OC)c1OC)-c1ccc(OC)c(=O)cc1[C@@H](NC(C)=O)CC2
inactive: [1] | [2] | [3] | [4] | [5] | [6]

CC[C@H](C)C(=O)O[C@H]1C[C@H](O)C=C2C=C[C@H](C)[C@H](CC[C@@H](O)C[C@@H](O)CC(=O)O)[C@H]21
inactive: [3] | [4] | [5] | [6]

OC(CCl)CCl
inactive: [3] | [4] | [5] | [6]

CC(C)c1nnc2ccc(-c3ocnc3-c3cc(F)ccc3F)cn12
active: [7] 25.6 µM | [8] 76.2 µM | [10] 50 µM
inactive: [9] | [5] | [6]

Reference: PubChem BioAssay (EPA / NIEHS)
